From PubChem
Shown are actives, neighbours in structure and some others; about 1.8% of the full set was active somewhere.
KDM4E inh: blocks human JMJD2E demethylase activity; Potency, µM (series often up to 57.1 µM), actives largely listed as inhibitors; JMJD2E catalytic domain, FDH-coupled NADH fluorescence (FDH is formaldehyde dehydrogenase); B2RXH2; 230,000 compounds, 1.6% hits; AID 2147; active means well fitted inhibition curve with a large enough effect, not every such curve was filed as active; inconclusive means small, poorly fitted or top-dose-only effect, or another doubt; inactive means no such curve, though single readings can be large or run the other way; further: nearly all actives have a fitted effect of over 50% in size
L3MBTL1 inh: L3MBTL1 (human) inhibition. Q9Y468. AlphaScreen L3MBTL1–H3K9me1 peptide binding. Potency, µM (doses to about 57.1 µM), most hits filed as inhibitors. 230,000 compounds, 0.66% hits; further: nearly all actives have a fitted effect of over 60% in size
Target sequence (Q9Y468 whole entry, looked up): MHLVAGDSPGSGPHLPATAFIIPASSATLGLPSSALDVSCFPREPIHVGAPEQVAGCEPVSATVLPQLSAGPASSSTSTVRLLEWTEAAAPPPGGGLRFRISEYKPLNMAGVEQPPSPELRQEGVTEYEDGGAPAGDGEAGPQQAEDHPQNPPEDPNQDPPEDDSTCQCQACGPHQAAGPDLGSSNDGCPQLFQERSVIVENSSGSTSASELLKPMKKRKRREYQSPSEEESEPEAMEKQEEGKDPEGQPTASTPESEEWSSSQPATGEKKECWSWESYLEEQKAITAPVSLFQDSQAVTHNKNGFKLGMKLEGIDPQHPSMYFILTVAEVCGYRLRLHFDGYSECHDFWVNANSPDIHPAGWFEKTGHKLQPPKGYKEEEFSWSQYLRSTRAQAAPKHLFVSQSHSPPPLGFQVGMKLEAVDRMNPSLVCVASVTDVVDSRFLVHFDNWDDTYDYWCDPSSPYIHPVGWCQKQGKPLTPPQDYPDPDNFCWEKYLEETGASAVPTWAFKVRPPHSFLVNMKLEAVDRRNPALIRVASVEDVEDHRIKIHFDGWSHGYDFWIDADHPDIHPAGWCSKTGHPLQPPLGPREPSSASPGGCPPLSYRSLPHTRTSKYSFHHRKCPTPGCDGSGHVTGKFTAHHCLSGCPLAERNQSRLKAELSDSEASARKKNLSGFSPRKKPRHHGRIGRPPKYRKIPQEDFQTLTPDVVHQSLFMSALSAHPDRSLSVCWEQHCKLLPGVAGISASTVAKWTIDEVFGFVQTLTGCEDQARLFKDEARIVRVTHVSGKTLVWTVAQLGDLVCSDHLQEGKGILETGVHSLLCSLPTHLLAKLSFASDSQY
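Read-out is AlphaScreen signal from streptavidin donor and nickel chelate acceptor beads (10 ug/mL final each) bridging L3MBTL1 (50 nM) and biotinylated K9-monomethylated H3(1-15) peptide (75 nM), after 30 min compound exposure at room temperature.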
HTT ATP protect: Huntington cell model cytoprotection by ATP luminescence | PC12 HTT-Q103 induced, cytoprotection, ATP luminescence, 40 h | 230,000 compounds, 0.14% hits | Potency, µM (top dose mostly 56.4 µM), actives largely listed as activators; further: nearly all actives have a fitted effect of over 45% in size
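Rat PC12, Q103 Htt exon1-GFP fusion, ecdysone promoter; tebufenozide inducer 100 nM final; compound titration; qHTS, 1500 cells/well; ATPlite luminescent read.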
HTT aggregate: mutant huntingtin aggregation inhibition. Potency, µM (top dose mostly 46.1 µM), most hits filed as inhibitors. 220,000 compounds, 1.1% hits. PC12 HttQ103-GFP aggregates, Acumen cytometry, 40 h; further: nearly all actives have a fitted effect of over 60% in size
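Quantitative HTS on tebufenozide-induced (100 nM) PC12 cells stably expressing polyQ103 Huntingtin exon 1–GFP. Reduction of bright GFP aggregates, detected by laser scanning cytometry after lysis, identified actives across the titration.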
Hits are given with their value; – = inactive; ? = inconclusive; · = no result shown; ! = repeats disagree; [ ] = dose if it differs, or a comment. Unless noted, the call rests on the fitted dose curve; in most records, active means well fitted curve in the direction sought with a large enough effect; inconclusive means small, poorly fitted or top-dose-only effect, or another doubt; inactive means no such curve, though single readings can be large; an effect the other way counts as inactive or inconclusive.

SMILES	KDM4E inh	L3MBTL1 inh	HTT ATP protect	HTT aggregate
c1cncc(C2Nc3cccc4cccc(c34)N2)c1	5µM	·	–[10 µM]	–[9.22 µM]
O=[N+]([O-])c1cccc(CN2CC=C(c3ccc(F)cc3)CC2)c1	·	–	·	·
COc1cc2cc(c1Cl)N(C)C(=O)C[C@H](OC(=O)C(C)C)[C@]1(C)O[C@@H]1[C@@H](C)[C@H]1C[C@](O)(NC(=O)O1)[C@@H](OC)/C=C\C=C(\C)C2	·	·	–[10 µM]	·
Cc1c([C@@H](C)[C@H]2NC[C@H](C)C[C@@H]2O)ccc2c1C[C@@H]1[C@H]2CC=C2C[C@@H](O)CC[C@@]21C	·	·	–[10 µM]	·
CC1(C)C(O)CC(O)[C@]2(C)C1CC(O)[C@]1(C)C2CC[C@@]2(C)C(c3ccoc3)OC(=O)C3O[C@]312 (some centres not stated)	–	·	–	·
CSc1nnc([C@@H](N)Cc2c[nH]c3ccccc23)o1	4.5µM	·	–	–
CN[C@H](C)[C@H](O)c1ccccc1	–	·	·	·
CN1CCN(c2ccc(S(C)(=O)=O)cc2[N+](=O)[O-])CC1	–	–	–[10 µM]	–
c1ccc2c(c1)OCC(C1=NCCN1)O2 (configuration not stated)	?	–	16µM	–
Cc1c(N=Nc2c(O)[nH]c(=O)[nH]c2=O)c(=O)n(-c2ccccc2)n1C	3.5µM	–	–[10 µM]	–
O=[N+]([O-])c1cc(O)c(O)c([N+](=O)[O-])c1	10µM	–	–	·
O=c1cccc2n1C[C@@H]1C[C@H]2CN2CCCC[C@H]12	·	·	–	·
COc1cc(/C=C2\C(=O)NC(=O)N(c3ccccc3)C2=O)c([N+](=O)[O-])cc1OC	–	–	–	–
CCCCn1c(O)c(C(CC)=NCc2ccc3c(c2)OCO3)c(=O)[nH]c1=O	–	·	–	25.1µM
[Cl-].[Cl-].[Hg+2]	·	·	–	4µM
CCSc1nnc([C@@H](N)Cc2c[nH]c3ccccc23)o1	?	–	–[0.074 µM]	–
c1ccc(CNc2c3c(nc4ccccc24)CCC3)cc1	?	–	–[10 µM]	4.47µM
O=C1NC(=O)C(=Cc2ccc(OCCOc3ccc([N+](=O)[O-])cc3)cc2)C(=O)N1	28.2µM	39.8µM	–	–
O=[N+]([O-])c1cccc(CN2CCN(Cc3ccc(Cl)cc3)CC2)c1	28.2µM	–	–	–
COc1ccc(/C=C2/C(=O)NC(=O)N(Cc3ccco3)C2=O)cc1	–	8.91µM	–[10 µM]	–[9.22 µM]
CCCCC(=O)N/N=C/c1c(O)n(CCc2ccc(OC)c(OC)c2)c(=O)[nH]c1=O	22µM	–	·	–
COC(=O)c1c(C)ccc2c(O)c3c(cc12)C(=O)c1c2c(cc(O)c1C3=O)[C@@]1(C)O[C@@](C)(O2)[C@@H](O)[C@H](N(C)C)[C@H]1O	·	·	–[10 µM]	·
C[C@@H]1CCC/C=C\[C@H]2C[C@H](O)C[C@@H]2[C@H](O)/C=C\C(=O)O1	·	·	–	·
Cc1nc2c(=O)n(C)c(=O)nc-2n(C)n1	–	0.11µM	–[10 µM]	–
Oc1cccc2cccnc12	11µM	·	?	–
SMILES	KDM4E inh	L3MBTL1 inh	HTT ATP protect	HTT aggregate
CC(C)(C)NC[C@H](O)c1ccccc1Cl	·	·	–[1.9 µM]	·
Cn1cccc1/C=C1\C(=O)NC(=O)N(Cc2ccco2)C1=O	–	·	–	–
CN(C(=O)Oc1ccc(Cl)c2cccnc12)c1ccccc1	–	–	·	–
C[C@@]12CC[C@H](O)C[C@@H]1CC[C@H]1[C@H]2C[C@@H](O)[C@]2(C)[C@@H](C3=CC(=O)OC3)CC[C@@]12O	·	·	–	·
COc1cc(CN2CCN(c3cc(C)ccc3C)CC2)ccc1O	–	–	–[0.074 µM]	10µM
NNc1c(C(N)=O)c2c(N)ncnc2n1[C@@H]1O[C@H](CO)[C@@H](O)[C@@H]1O	·	·	–[10 µM]	·
Cc1ccc(OCCOc2cccc(C=C3C(=O)NC(=O)NC3=O)c2)c(C)c1	·	–	·	·
CC[C@H]1C(=O)OC[C@@H]1Cc1cncn1C	·	·	–	·
CCCCCSc1cc(OC)c(CCN)cc1OC	–	–	–	–
CN1C[C@@H](CS(=O)(=O)N(C)C)C[C@H]2c3cccc4c3c(cn4C)C[C@@H]21	·	·	–[1.9 µM]	·
N#CC(C#N)=Cc1ccc([N+](=O)[O-])c(O)c1	?	·	–	·
COc1ccc2c3c1O[C@@H]1C(=O)CC[C@@]4(O)[C@@H](C2)N(CC2CC2)CC[C@]314	·	·	–[1.9 µM]	·
O=C(O)CC1OCC=C2CN3CCC45c6ccccc6NC4C1C2CC35 (configuration not stated)	–	·	–[10 µM]	–[9.22 µM]
Cc1cc(OC(=O)c2cccs2)c2c3c(c(=O)oc2c1)CCCC3	–	–	–[10 µM]	25.1µM
Cc1cc(OC(=O)c2ccco2)c2c3c(c(=O)oc2c1)CCCC3	–	·	–	12.6µM
Cc1cccc(N2C(=O)NC(=O)/C(=C\C=C\c3ccco3)C2=O)c1	–	?	–[10 µM]	–[9.22 µM]
CC(=O)O/C(=C1/C[C@H]2[C@@H]3CC=C4C[C@@H](OC(C)=O)CC[C@]4(C)[C@@H]3CC[C@]2(C)C1=O)C(F)(F)F	·	·	–[10 µM]	·
CSc1ncc(/C=C2/C(=O)NC(=O)N(c3ccc(C(C)C)cc3)C2=O)cn1	?	–	–[10 µM]	?
N#CC(C#N)=NNc1ccc(S(N)(=O)=O)cc1	–	·	–[10 µM]	–[9.22 µM]
CCCCCC[C@H]1C(=O)O[C@@H](C)[C@H](NC(=O)c2cccc(NC=O)c2O)C(=O)O[C@@H](C)[C@@H]1OC(=O)CC(C)C	·	·	–	·
C[C@@]12CC[C@H]3[C@@H](CCC4=CC(=O)CC[C@]43C)[C@H]1CCC2=O	·	·	–[1.9 µM]	·
Cc1c(O)c(=O)ccn1C	7.94µM	–	–[10 µM]	–
O=C1NC(=O)N(Cc2ccco2)C(=O)/C1=C/C=C/c1ccco1	25.1µM	·	–[10 µM]	–[9.22 µM]
COc1ccc(-c2cc(-c3ccccc3)[n+](C)c(-c3ccccc3)c2)cc1	?	–	–[10 µM]	7.1µM
Clc1ccc(N2C[C@H]3CC[C@@H](C2)N3)nn1	·	·	–[1.9 µM]	·
SMILES	KDM4E inh	L3MBTL1 inh	HTT ATP protect	HTT aggregate
Cn1c(O)c(/C=N/NC(=O)c2ccncc2)c(=O)n(C)c1=S	32µM	·	–[10 µM]	–[9.22 µM]
CN1C(=O)N(C)C(=O)C2(Cc3cc(N)ccc3N3CCN(c4ccccc4F)CC32)C1=O (configuration not stated)	?	?	–	–
Oc1cc2c(cc1O)[C@H]1c3ccccc3CNC1CC2 (some centres not stated)	20µM	·	·	·
O=C(N/N=C/c1c(O)n(-c2ccccc2)c(=S)[nH]c1=O)c1ccccc1	28µM	·	–[10 µM]	–[9.22 µM]
COC(=O)C[C@](O)(CCCC(C)(C)O)C(=O)O[C@@H]1C(OC)=C[C@]23CCCN2CCc2cc4c(cc2[C@H]13)OCO4	–	·	–	0.16µM
O=C(O)C[C@H]1OCC=C2CN3CC[C@]45c6ccccc6N[C@@H]4[C@H]1[C@H]2C[C@H]35	·	·	–[10 µM]	·
CSc1ncc(/C=C2/C(=O)NC(=O)N(C3CCCCC3)C2=O)cn1	22.4µM	–	–	–
Cc1ccc(-c2cn3c(=S)[nH]nc3s2)cc1	6.3µM	–	–	–
